From publication PMC9838217, “Structure of SALL4 zinc finger domain reveals link between AT-rich DNA binding and Okihiro syndrome”
Residue numbers refer to the chain shown, from its start.

Columns and labels:
[1] = target: T1, SALL4 ZFC4 R900W (HT-SELEX) (Mus musculus, UniProt Q8BX22 870-940, R900W); test: HT-SELEX; high values mean tight binding; settings: protein: recombinant; vector His6-GST; dsDNA, one strand shown
T1 sequence: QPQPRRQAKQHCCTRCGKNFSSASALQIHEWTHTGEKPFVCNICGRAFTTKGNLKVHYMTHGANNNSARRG
In short: (§1)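 Binding signal is expressed as fold change in each canonical k-mer's read fraction over the initial random library. To obtain it, 1 µg of purified recombinant mouse SALL4 zinc finger cluster 4 (residues 870–940) was incubated for 10 min at room temperature with library DNA (1.5 µg first cycle, 200 ng later cycles) in 100 µl of 10 mM Tris–HCl pH 7.5, 50 mM NaCl, poly(dI-dC) and DTT. Ni2+ bead-captured complexes went through washing, PCR amplification and reselection for up to 6 cycles, in triplicate, before MiSeq sequencing and scanning for 6-mers.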

[2] = target: T2, SALL4 ZFC4 G921D (HT-SELEX) (Mus musculus, UniProt Q8BX22 870-940, G921D); test: HT-SELEX; high values mean tight binding; settings: protein: recombinant; vector His6-GST; dsDNA, one strand shown
T2 sequence: T1 sequence with W31R, G52D
In short: as §1

Sequence: CCCCAC
- binding signal [1]: 0.272 ± 0.0152 fold-change vs cycle 0
- binding signal [2]: 0.375 ± 0.0668 fold-change vs cycle 0

Sequence: CCCCCC
- binding signal [1]: 0.217 ± 0.0203 fold-change vs cycle 0
- binding signal [2]: 0.314 ± 0.0628 fold-change vs cycle 0

Sequence: AGGCTG
- binding signal [1]: 0.37 ± 0.0148 fold-change vs cycle 0
- binding signal [2]: 0.493 ± 0.0564 fold-change vs cycle 0

Sequence: CCCCGG
- binding signal [1]: 0.118 ± 0.0064 fold-change vs cycle 0
- binding signal [2]: 0.224 ± 0.0627 fold-change vs cycle 0

Sequence: GAGGCA
- binding signal [1]: 0.367 ± 0.0203 fold-change vs cycle 0
- binding signal [2]: 0.505 ± 0.1 fold-change vs cycle 0

Sequence: ACCGAC
- binding signal [1]: 0.345 ± 0.0112 fold-change vs cycle 0
- binding signal [2]: 0.497 ± 0.0584 fold-change vs cycle 0

Sequence: GACAGC
- binding signal [1]: 0.361 ± 0.0178 fold-change vs cycle 0
- binding signal [2]: 0.491 ± 0.0963 fold-change vs cycle 0

Sequence: AGGGGC
- binding signal [1]: 0.195 ± 0.00634 fold-change vs cycle 0
- binding signal [2]: 0.332 ± 0.0629 fold-change vs cycle 0

Sequence: CGCGCG
- binding signal [1]: 0.0217 ± 0.00502 fold-change vs cycle 0
- binding signal [2]: 0.0939 ± 0.0507 fold-change vs cycle 0

Sequence: CGGGCA
- binding signal [1]: 0.116 ± 0.00794 fold-change vs cycle 0
- binding signal [2]: 0.223 ± 0.0617 fold-change vs cycle 0

Sequence: ACAGCG
- binding signal [1]: 0.265 ± 0.00461 fold-change vs cycle 0
- binding signal [2]: 0.381 ± 0.0624 fold-change vs cycle 0

Sequence: CCAGCC
- binding signal [1]: 0.149 ± 0.0151 fold-change vs cycle 0
- binding signal [2]: 0.273 ± 0.0654 fold-change vs cycle 0

Sequence: AGCAGC
- binding signal [1]: 0.286 ± 0.013 fold-change vs cycle 0
- binding signal [2]: 0.426 ± 0.0467 fold-change vs cycle 0

Sequence: GCGGCC
- binding signal [1]: 0.0274 ± 0.00551 fold-change vs cycle 0
- binding signal [2]: 0.107 ± 0.0539 fold-change vs cycle 0

Sequence: ATGCGG
- binding signal [1]: 0.275 ± 0.0176 fold-change vs cycle 0
- binding signal [2]: 0.409 ± 0.0549 fold-change vs cycle 0

Sequence: GCACCC
- binding signal [1]: 0.1961 ± 0.000728 fold-change vs cycle 0
- binding signal [2]: 0.322 ± 0.0644 fold-change vs cycle 0

Sequence: CGGGTC
- binding signal [1]: 0.212 ± 0.0149 fold-change vs cycle 0
- binding signal [2]: 0.342 ± 0.0694 fold-change vs cycle 0

Sequence: CCCGCC
- binding signal [1]: 0.0634 ± 0.0031 fold-change vs cycle 0
- binding signal [2]: 0.164 ± 0.0698 fold-change vs cycle 0

Sequence: GCAAGC
- binding signal [1]: 0.302 ± 0.00778 fold-change vs cycle 0
- binding signal [2]: 0.429 ± 0.0449 fold-change vs cycle 0

Sequence: AGGCCC
- binding signal [1]: 0.169 ± 0.00192 fold-change vs cycle 0
- binding signal [2]: 0.296 ± 0.0789 fold-change vs cycle 0

Sequence: GGGCAC
- binding signal [1]: 0.144 ± 0.00697 fold-change vs cycle 0
- binding signal [2]: 0.281 ± 0.0804 fold-change vs cycle 0

Sequence: CGAAGC
- binding signal [1]: 0.325 ± 0.00517 fold-change vs cycle 0
- binding signal [2]: 0.474 ± 0.0622 fold-change vs cycle 0

Sequence: CGCAAC
- binding signal [1]: 0.251 ± 0.0146 fold-change vs cycle 0
- binding signal [2]: 0.378 ± 0.0552 fold-change vs cycle 0

Sequence: GCCTCA
- binding signal [1]: 0.364 ± 0.0186 fold-change vs cycle 0
- binding signal [2]: 0.513 ± 0.0755 fold-change vs cycle 0

Sequence: CAGGGG
- binding signal [1]: 0.308 ± 0.0124 fold-change vs cycle 0
- binding signal [2]: 0.417 ± 0.0612 fold-change vs cycle 0

Sequence: AACGCC
- binding signal [1]: 0.242 ± 0.0243 fold-change vs cycle 0
- binding signal [2]: 0.377 ± 0.0751 fold-change vs cycle 0

Sequence: ACGAAT
- binding signal [1]: 1.26 ± 0.0589 fold-change vs cycle 0
- binding signal [2]: 1.24 ± 0.0791 fold-change vs cycle 0

Sequence: ACTATG
- binding signal [1]: 1.37 ± 0.0399 fold-change vs cycle 0
- binding signal [2]: 1.34 ± 0.0843 fold-change vs cycle 0

Sequence: GAGCGC
- binding signal [1]: 0.088 ± 0.00871 fold-change vs cycle 0
- binding signal [2]: 0.196 ± 0.0698 fold-change vs cycle 0

Sequence: ATTCTC
- binding signal [1]: 1.55 ± 0.0853 fold-change vs cycle 0
- binding signal [2]: 1.41 ± 0.126 fold-change vs cycle 0

Sequence: ACACGC
- binding signal [1]: 0.297 ± 0.0275 fold-change vs cycle 0
- binding signal [2]: 0.43 ± 0.0602 fold-change vs cycle 0

Sequence: ATGATG
- binding signal [1]: 1.51 ± 0.0621 fold-change vs cycle 0
- binding signal [2]: 1.43 ± 0.0931 fold-change vs cycle 0

Sequence: AGAGCG
- binding signal [1]: 0.324 ± 0.0123 fold-change vs cycle 0
- binding signal [2]: 0.489 ± 0.067 fold-change vs cycle 0

Sequence: GCGGTA
- binding signal [1]: 0.271 ± 0.0135 fold-change vs cycle 0
- binding signal [2]: 0.391 ± 0.0556 fold-change vs cycle 0

Sequence: CCCGAC
- binding signal [1]: 0.183 ± 0.0155 fold-change vs cycle 0
- binding signal [2]: 0.308 ± 0.0677 fold-change vs cycle 0

Sequence: GCTGGA
- binding signal [1]: 0.37 ± 0.0454 fold-change vs cycle 0
- binding signal [2]: 0.484 ± 0.0925 fold-change vs cycle 0

Sequence: ACGAGC
- binding signal [1]: 0.322 ± 0.019 fold-change vs cycle 0
- binding signal [2]: 0.459 ± 0.061 fold-change vs cycle 0

Sequence: CCGTCG
- binding signal [1]: 0.147 ± 0.00952 fold-change vs cycle 0
- binding signal [2]: 0.245 ± 0.0616 fold-change vs cycle 0

Sequence: TCGCCA
- binding signal [1]: 0.213 ± 0.00577 fold-change vs cycle 0
- binding signal [2]: 0.371 ± 0.0688 fold-change vs cycle 0

Sequence: CGCCAC
- binding signal [1]: 0.103 ± 0.0044 fold-change vs cycle 0
- binding signal [2]: 0.216 ± 0.0502 fold-change vs cycle 0

Sequence: ACGCGG
- binding signal [1]: 0.111 ± 0.0165 fold-change vs cycle 0
- binding signal [2]: 0.205 ± 0.0613 fold-change vs cycle 0

Sequence: GACGGC
- binding signal [1]: 0.105 ± 0.00605 fold-change vs cycle 0
- binding signal [2]: 0.211 ± 0.0714 fold-change vs cycle 0

Sequence: GCCACC
- binding signal [1]: 0.153 ± 0.0112 fold-change vs cycle 0
- binding signal [2]: 0.282 ± 0.0759 fold-change vs cycle 0

Sequence: GCGAGC
- binding signal [1]: 0.103 ± 0.00798 fold-change vs cycle 0
- binding signal [2]: 0.229 ± 0.0707 fold-change vs cycle 0

Sequence: CGGGAG
- binding signal [1]: 0.27 ± 0.0161 fold-change vs cycle 0
- binding signal [2]: 0.381 ± 0.0867 fold-change vs cycle 0

Sequence: CCCCCG
- binding signal [1]: 0.133 ± 0.00946 fold-change vs cycle 0
- binding signal [2]: 0.239 ± 0.0586 fold-change vs cycle 0

Sequence: ACCCGG
- binding signal [1]: 0.233 ± 0.025 fold-change vs cycle 0
- binding signal [2]: 0.341 ± 0.0691 fold-change vs cycle 0

Sequence: AGTGCC
- binding signal [1]: 0.287 ± 0.0119 fold-change vs cycle 0
- binding signal [2]: 0.444 ± 0.0567 fold-change vs cycle 0

Sequence: GCCGGC
- binding signal [1]: 0.0318 ± 0.0022 fold-change vs cycle 0
- binding signal [2]: 0.112 ± 0.0697 fold-change vs cycle 0

Sequence: CGACCC
- binding signal [1]: 0.172 ± 0.00839 fold-change vs cycle 0
- binding signal [2]: 0.317 ± 0.0852 fold-change vs cycle 0

Sequence: CCCGTC
- binding signal [1]: 0.236 ± 0.0162 fold-change vs cycle 0
- binding signal [2]: 0.34 ± 0.0606 fold-change vs cycle 0

Sequence: ACTGCG
- binding signal [1]: 0.289 ± 0.0171 fold-change vs cycle 0
- binding signal [2]: 0.407 ± 0.0604 fold-change vs cycle 0

Sequence: GCCCGA
- binding signal [1]: 0.125 ± 0.0121 fold-change vs cycle 0
- binding signal [2]: 0.243 ± 0.0758 fold-change vs cycle 0

Sequence: ACGCCT
- binding signal [1]: 0.304 ± 0.0301 fold-change vs cycle 0
- binding signal [2]: 0.443 ± 0.0612 fold-change vs cycle 0

Sequence: GGGCTA
- binding signal [1]: 0.35 ± 0.0254 fold-change vs cycle 0
- binding signal [2]: 0.487 ± 0.0896 fold-change vs cycle 0

Sequence: GCCGTA
- binding signal [1]: 0.228 ± 0.00567 fold-change vs cycle 0
- binding signal [2]: 0.345 ± 0.066 fold-change vs cycle 0

Sequence: CGCTAG
- binding signal [1]: 0.338 ± 0.0234 fold-change vs cycle 0
- binding signal [2]: 0.465 ± 0.071 fold-change vs cycle 0
